Screening data from PubChem.
The list is not random: actives were taken first. Their share in the collection is about 9.5%.
SARS PLP yeast = blocks SARS-CoV papain-like protease in a yeast assay. 0.19% of 330,000 active. S. cerevisiae expressing SARS-CoV PLpro, growth rescue. Potency, µM (series often up to 32.9 µM), for the others: at the top dose activity, positive = growth rescue, actives largely listed as activators; calls by dose curve; note: 0% is about no effect; nearly all actives have a fitted effect of over 55% in size
NS1 function inh = inhibitors of influenza NS1 protein function; Potency, µM (series often up to 46.1 µM), for the others: at the highest dose activity, positive = more growth; 0.4% of 270,000 active; AID 2326; calls by dose curve; note: actives are rising curves; nearly all actives have a fitted effect of over 50% in size
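S. cerevisiae expressing influenza A NS1, grown in glucose, washed, then diluted 1:100 into pH 6.0 -URA galactose medium with 23 nl compound. Growth recovery read as OD600; NS1-free strain serves as control.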
Pf growth 48h = P. falciparum growth inhibition at 48 hours (one generation). Potency, µM (top dose mostly 28.7 µM), for inactives: at the top dose activity change, negative = inhibition, usual class: inhibitors. 5.9% of 310,000 active. P. falciparum luciferase growth in erythrocytes, 48 h; note: % is set by controls: 0 for no effect and ±100 for the full control effect
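Firefly luciferase activity from engineered P. falciparum reports growth; inhibitors lower the luminescent signal. Cultures contained 2% hematocrit erythrocytes at 0.1% final parasitemia.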
RE007 growth inh = less growth of the S. pombe RE007 Vpr strain; S. pombe RE007 Vpr strain, BacTiter-Glo ATP luminescence, 24 h; Potency, µM (highest dose often 92.2 µM), without a hit: at the top dose activity change, negative = less growth, most hits filed as inhibitors; 0.21% of 360,000 active; AID 651644; active = well fitted falling curve with a large enough effect; inconclusive = small, poorly fitted or top-dose-only effect; inactive = no such curve, though single readings can be large or run the other way; note: % is set by controls: 0 for no effect and ±100 for the full control effect; nearly all actives have a fitted effect of over 50% in size
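Fission yeast RE007 carrying one integrated HIV-1 vpr copy, seeded at OD 0.01 in PMG+AL medium with 23 nL pinned compound. Grown 24 h at 30 degrees; viability read by BacTiter-Glo luminescence after 5 min.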
Pf growth 96h = P. falciparum growth inhibition at 96 hours; P. falciparum luciferase reporter growth, 96 h; Potency, µM (series often up to 28.7 µM), without a hit: at the highest dose activity change, negative = inhibition, usual class: inhibitors; 6.9% of 320,000 active; AID 504834; note: % is set by controls: 0 for no effect and ±100 for the full control effect
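Plates of compound plus infected erythrocytes (2% hematocrit, 0.05% parasitemia final) incubate 96 hours, 37 C, 5% CO2. Detection reagent added; reduced luminescence from the parasites' luciferase reporter flags inhibition.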
* hit, by the source's call; [ ] = another dose, or the depositor's remark. Unless noted, calls come from the whole dose curve; as a rule, active = well fitted inhibition curve with a large enough effect; inconclusive = small, poorly fitted or top-dose-only effect, or another doubt; inactive = no such curve, though single readings can be large or run the other way. Potency is the fitted concentration of half-maximal effect.

Screening COc1ccc(C(=O)Nc2cccc(C(C)=O)c2)cc1OC returned SARS PLP yeast -1.3%, NS1 function inh -10.6%, Pf growth 48h 67.5%, RE007 growth inh 7.2% and Pf growth 96h 33.2%.
Screening CC(Cc1ccc(Cl)cc1)N1CCC(n2nccc2NC(=O)C2CCCC2)CC1 (configuration not stated) returned SARS PLP yeast 2.5%, NS1 function inh 14.1%, Pf growth 48h 10.4µM*, RE007 growth inh -13.4% and Pf growth 96h inconclusive.
O=C(NCCC1=CCCCC1)C1CCCN(S(=O)(=O)c2cnc[nH]2)C1 (configuration not stated) was read as SARS PLP yeast -0.3%, NS1 function inh inconclusive, RE007 growth inh -2.2% and Pf growth 96h 11.7µM*.
For CCOC(=O)c1csc(NC(=O)c2ccc3c(c2)OCCO3)n1 the results were SARS PLP yeast 0.1%, NS1 function inh 3.9%, Pf growth 48h 195.8%, RE007 growth inh -17.6% and Pf growth 96h -5.7%.
CC1(C)CC(=O)C(C=NCC(O)c2ccccc2)=C(O)C1 (configuration not stated) was read as SARS PLP yeast 2.9%, NS1 function inh -1.4%[9.22 µM], Pf growth 48h 5.4%, RE007 growth inh -16.2% and Pf growth 96h 7.38µM*.
Cc1ccc(-c2cc(N)n(-c3ccc(F)cc3)n2)cc1 was read as SARS PLP yeast -0.8%, NS1 function inh 11.9%, Pf growth 48h 87.4%, RE007 growth inh -22.8% and Pf growth 96h 88.2%.
`CCN1CCN(c2ccc(S(=O)(=O)N3CCCCC3)cc2NC(=O)c2cccc(Cl)c2)CC1` gave SARS PLP yeast 8.5%, Pf growth 48h inconclusive, RE007 growth inh -0.3% and Pf growth 96h 8.28µM*.
`CC1CCCCN1S(=O)(=O)c1ccc(C(=O)Nc2nnc(-c3ccccn3)o2)cc1` (configuration not stated) gave SARS PLP yeast -3.2%, Pf growth 48h 7.9%, RE007 growth inh -10.7% and Pf growth 96h 5.9%.
Screening CCOC(=O)c1c(/N=C/C2=C(O)CCCC2=O)sc(C)c1C returned SARS PLP yeast 5.0%, NS1 function inh 20.9%, Pf growth 48h 16.3%, RE007 growth inh -20.8% and Pf growth 96h 8.3%.
`Cc1c(N(C(=O)CNC(=O)c2ccccc2)C2(C(=O)NC3CCCC3)CCCCC2)c(=O)n(-c2ccccc2)n1C` gave SARS PLP yeast 8.9%, Pf growth 48h 3.7µM*, RE007 growth inh -2.1% and Pf growth 96h inconclusive.
O=C(NCc1ccco1)Nc1nnc([C@H]2C[C@H](O)[C@@H](CO)O2)s1 was read as RE007 growth inh 38.6%[18.4 µM].
`C#CCOCCOCCOCCNc1nc(N2CCN(C(=O)[C@H]([C@@H](C)CC)n3cc(CCCCN)nn3)CC2)nc(N2CCN(C(=O)[C@H](CCCCN)n3cc(CCC(=O)O)nn3)CC2)n1` gave SARS PLP yeast 5.3%, Pf growth 48h 12.3%, RE007 growth inh 7.4% and Pf growth 96h 88.3%.
CCC1CCCCN1CC(=O)Nc1cc(C)nn1-c1nc(C)cc(C)n1 (configuration not stated) was read as SARS PLP yeast 6.2%, NS1 function inh -2.6%, Pf growth 48h 5.22µM*, RE007 growth inh 7.6% and Pf growth 96h 0.2%.
`CC(C)OCCCNc1ncc2c(n1)CC(c1cccs1)CC2=O` (configuration not stated) gave SARS PLP yeast -1.3%, NS1 function inh 1.5%, Pf growth 48h inconclusive, RE007 growth inh 8.0% and Pf growth 96h 13.1µM*.
Screening O=C(NCc1ccccc1)c1cnsn1 returned SARS PLP yeast 0.2%, NS1 function inh -2.2%, Pf growth 48h -15.0%, RE007 growth inh -1.4% and Pf growth 96h 1.31µM*.
For NC(=O)COC(=O)c1ccc2noc(-c3ccccc3)c2c1 the results were SARS PLP yeast -0.4%, NS1 function inh 3.7%, RE007 growth inh -17.3% and Pf growth 96h 77.9%.
Screening S=C(NCCN1CCOCC1)Nc1ccc(Cl)cc1 returned SARS PLP yeast 9.6%, NS1 function inh -4.4%, Pf growth 48h -15.9%, RE007 growth inh -0.2% and Pf growth 96h 55.6%.
For CCOC(=O)Cn1c2c(c(=N)c3c1CCC3)CCCC2 the results were SARS PLP yeast 17.1%, NS1 function inh 9.1%, Pf growth 48h inconclusive, RE007 growth inh 0.5% and Pf growth 96h 0.185µM*.
